# Data: PubChem BioAssay
# Where “and” joins values, the source holds several entries; their conditions need not be identical. Equal entries are not always repeated. Records with an inconclusive call do not appear. Calls of active or inactive are those of the source. Unless noted, no rule for the calls is given here.
# Key:
# [1] = compounds altering circadian rhythm period length – cell-based, LOPAC library, luminescence reporter (AID 2774); settings: circadian reporter cells, at 7 µM, actives lie on both sides;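 also: values are relative to mean of DMSO wells on each plate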
# [2] = test system: Hepatitis C virus NS3 helicase; test: blockers of NS3h binding to ssDNA – biochemical, fluorescence polarization, LOPAC1280 library, primary screen (AID 687035; in the data active = inhibition above about 37%); settings: Purified HCV NS3 helicase, Cy5-dT15 ssDNA binding fluorescence polarization; stronger effect = higher value; concentration not given here
# [3] = compounds altering Cy5-DNA-NS3h complex signal – biochemical, LOPAC1280, artefact control for HCV NS3 helicase inhibitor project (AID 687037); settings: Cy5-DNA-NS3h complex fluorescence interference counterscreen
# [4] = viability loss in pontine glioma line – cell-based, SU-DIPG-IV, MIPE4.0, CellTiter-Glo, qHTS, dose response (AID 1347063; cut-off not given, nearly all actives have AC50 up to about 30 µM;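 also: compound exposure lasted 48 hours before the viability readout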); settings: CellTiter-Glo ATP luminescence
# [5] = GFP-Q80 aggregate reduction, neuronal-like cells, cell-based, NGF-treated PC12, GFPQ80 (AID 1614); settings: PC12 NGF-treated GFP-polyQ80 inclusion reduction;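 also: lower means fewer inclusions and 0 means no inclusions at all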
# R275C/Slo1WT/beta2 = test: BK channel mutant inhibitors and activators – cell-based, U2OS BacMam, thallium flux, beta subunits, selectivity assay, profiling panel (AID 1259406;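 active = thallium flux through the channel raised or lowered by more than 3 SD from vehicle-only wells, actives on both sides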;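 also: initial slope of Thallos dye fluorescence rise after thallium is added; log ratio against the mean of 0.3% DMSO vehicle wells on the same plate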); settings: U2OS BacMam BK variants, at 30 µM
# [6] = target: ATP-dependent translocase ABCB1 (Homo sapiens) (UniProt P08183); test: P-glycoprotein substrate transport blockade – cell-based (AID 377; in the data active = fluorescence slope change above about 50%); settings: MDR1-expressing cells, fluorescent substrate accumulation slope; stronger effect = higher value; concentration not given here
# [7] = viability loss in pontine glioma line – cell-based, SU-DIPG-XIII, MIPE4.0, CellTiter-Glo, qHTS, dose response (AID 1347061; cut-off not given, nearly all actives have AC50 up to about 37 µM;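 also: cells exposed to compound for 48 hours before readout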); settings: CellTiter-Glo ATP luminescence
# [8] = viability loss in pontine glioma line – cell-based, JHH-DIPG-1, MIPE4.0, CellTiter-Glo, qHTS, dose response (AID 1347062; cut-off not given, nearly all actives have AC50 up to about 27 µM;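 as to AC50: cells exposed to compound for two days before readout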); settings: JHH-DIPG-1 viability, CellTiter-Glo ATP luminescence
# [9] = growth inhibition of DIPG cells – cell-based, MIPE4.0 library, CellTiter-Glo luminescence, qHTS (AID 1347066; cut-off not given, nearly all actives have AC50 up to about 30 µM;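 also: cells exposed to compound for 48 hours before readout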); settings: SU-DIPG-VI viability, CellTiter-Glo ATP luminescence
# [10] = growth inhibition, single agent or in combination, cell-based, chromothripsis tumors, cisplatin or BGB combos (AID 1671449; in the data active = inhibition above about 80%;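 also: cells exposed for 96 hours; 0% = vehicle DMSO and 100% = killing by high DMSO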); settings: LFS_MB_P medulloblastoma cells
# [11] = growth inhibition, single agent and combos, cell-based, chromothripsis tumors, cisplatin or BGB combos (AID 1671450; in the data active = inhibition above about 80%;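 also: cells exposed to compound for four days; 0% = vehicle DMSO and 100% = cell killing by high DMSO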); settings: HDN33 neuroblastoma cells, stronger effect = higher value
# [12] = growth inhibition, single agents and combos, ICB984, cell-based, cisplatin or BGB combos, synergistic combos for chromothripsis tumors (AID 1671451); settings: ICB984 medulloblastoma cells, drug combinations, stronger effect = higher value;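 also: cells exposed for 96 hours before readout; 0% = vehicle DMSO and 100% = killing by high DMSO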
# [13] = growth inhibition, single agents and combos, HTB85, cell-based, BGB or cisplatin IC20 combos, synergistic combos for chromothripsis tumors (AID 1671453; in the data active = inhibition above about 80%;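 also: cells exposed for 96 hours before readout; 0% = vehicle DMSO and 100% = high DMSO killing control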); settings: HTB85 osteosarcoma cells, drug combinations, stronger effect = higher value
# [14] = test system: Aerobactin synthetase IucA (Klebsiella pneumoniae); test: inhibition of K. pneumoniae IucA enzyme – biochemical, Tocris library, absorbance (AID 1345561); settings: purified IucA enzyme assay, absorbance (OD) read-out; stronger effect = lower value;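 tested at 8 µM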;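 also: 100% = enzyme without compound and 0% = no enzyme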
# [15] = viability loss in pontine glioma line – cell-based, SU-DIPG-XVII, MIPE5.0, CellTiter-Glo, qHTS, dose response (AID 1347060; cut-off not given, nearly all actives have AC50 up to about 26 µM); settings: CellTiter-Glo ATP luminescence
# [16] = JHH-DIPG-1 glioma cell viability, MIPE5.0 library, CellTiter-Glo luminescence, qHTS (AID 1347067; cut-off not given, nearly all actives have AC50 up to about 26 µM;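 also: cells exposed to compound for 48 hours before readout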); settings: JHH-DIPG-1 glioma viability, CellTiter-Glo ATP luminescence
# [17] = growth inhibition of DIPG cells – cell-based, MIPE5.0 library, qHTS (AID 1347068; cut-off not given, nearly all actives have IC50 up to about 30 µM); settings: SU-DIPG-XXV viability
# [18] = viability loss in pontine glioma line – cell-based, SU-DIPG-XXV, MIPE5.0, CellTiter-Glo, qHTS, dose response (AID 1347065; cut-off not given, nearly all actives have AC50 up to about 26 µM;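 also: cells exposed to compound for 48 hours before ATP readout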); settings: CellTiter-Glo ATP luminescence
# [19] = viability loss in pontine glioma line – cell-based, SU-DIPG-XIII, MIPE5.0, CellTiter-Glo, qHTS, dose response (AID 1347064; cut-off not given, nearly all actives have AC50 up to about 23 µM); settings: CellTiter-Glo ATP luminescence
# Chain of ATP-dependent translocase ABCB1 (Homo sapiens) (P08183 whole entry, looked up): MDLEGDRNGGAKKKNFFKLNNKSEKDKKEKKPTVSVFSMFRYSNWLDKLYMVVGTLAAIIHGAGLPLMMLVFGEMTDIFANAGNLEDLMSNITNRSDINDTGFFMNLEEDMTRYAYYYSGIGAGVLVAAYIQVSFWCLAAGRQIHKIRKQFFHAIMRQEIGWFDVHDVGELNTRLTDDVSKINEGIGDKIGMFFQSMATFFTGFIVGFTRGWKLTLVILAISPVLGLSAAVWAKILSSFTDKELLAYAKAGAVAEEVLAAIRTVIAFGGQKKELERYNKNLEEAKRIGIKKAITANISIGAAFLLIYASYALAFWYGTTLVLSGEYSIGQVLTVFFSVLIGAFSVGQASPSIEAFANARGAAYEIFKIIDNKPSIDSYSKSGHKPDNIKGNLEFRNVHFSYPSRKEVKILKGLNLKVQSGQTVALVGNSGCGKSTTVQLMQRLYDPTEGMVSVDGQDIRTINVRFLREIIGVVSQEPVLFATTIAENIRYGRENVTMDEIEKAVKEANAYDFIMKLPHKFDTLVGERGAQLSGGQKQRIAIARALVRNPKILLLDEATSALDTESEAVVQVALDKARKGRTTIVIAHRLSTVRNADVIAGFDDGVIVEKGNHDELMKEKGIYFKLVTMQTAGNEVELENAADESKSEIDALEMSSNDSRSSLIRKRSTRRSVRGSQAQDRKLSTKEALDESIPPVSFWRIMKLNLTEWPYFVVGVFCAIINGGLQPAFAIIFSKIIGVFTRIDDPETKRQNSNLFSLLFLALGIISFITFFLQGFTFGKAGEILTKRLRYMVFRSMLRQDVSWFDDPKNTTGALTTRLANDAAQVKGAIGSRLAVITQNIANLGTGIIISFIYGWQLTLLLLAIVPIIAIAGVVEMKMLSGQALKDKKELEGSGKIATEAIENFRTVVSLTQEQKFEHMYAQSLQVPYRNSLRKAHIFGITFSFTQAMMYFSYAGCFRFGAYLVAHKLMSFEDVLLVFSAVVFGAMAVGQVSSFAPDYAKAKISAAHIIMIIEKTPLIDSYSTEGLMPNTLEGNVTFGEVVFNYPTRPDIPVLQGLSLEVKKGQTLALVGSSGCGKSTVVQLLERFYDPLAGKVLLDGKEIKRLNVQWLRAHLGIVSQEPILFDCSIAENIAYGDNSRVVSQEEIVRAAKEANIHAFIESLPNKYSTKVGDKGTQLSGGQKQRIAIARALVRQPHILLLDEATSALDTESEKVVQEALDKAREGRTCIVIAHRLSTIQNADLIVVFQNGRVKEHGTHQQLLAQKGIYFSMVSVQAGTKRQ
smiles,measurement,setting,value
O=C(CCCN1CCC(O)(c2cccc(C(F)(F)F)c2)CC1)c1ccc(F)cc1,period change,[1],0.235 h (inactive)
same,inhibition,[2],-3% (inactive)
same,fluorescence ratio (interference),[3],1 (inactive)
CNS(=O)(=O)CCc1ccc2[nH]cc(C3CCN(C)CC3)c2c1,outcome,[4],inactive
Cc1ccc(O)cc1,inclusion score,[5],2
O=C(O)CCc1nc(-c2ccccc2)c(-c2ccccc2)o1,period change,[1],0.145 h (inactive)
same,inhibition,[2],-4% (inactive)
same,fluorescence ratio (interference),[3],1 (inactive)
same,log fold change Tl+ flux,R275C/Slo1WT/beta2,0.0514 (inactive)
CCCC(=O)Nc1ccc(OCC(O)CNC(C)C)c(C(C)=O)c1 (stereo not given),inclusion score,[5],2
same,log fold change Tl+ flux,R275C/Slo1WT/beta2,-0.0238 (inactive)
CCn1cc(C(=O)O)c(=O)c2ccc(C)nc21,fluorescence slope change,[6],59.8% (active)
same,inclusion score,[5],2
same,outcome,[7],inactive
same,outcome,[8],inactive
same,outcome,[9],inactive
same,inhibition,"[10]; at 0.5 µM, stronger effect = higher value",-12.4% (inactive) and -25.4% (inactive)
same,inhibition,"[10]; measured here: combination with BGB IC20, at 0.005 µM",-22.2% and -24.5%
same,inhibition,"[10]; measured here: combination with BGB IC40, at 0.005 µM",11.9% and -5.77%
same,inhibition,"[10]; measured here: combination with BGB IC40, at 0.05 µM",1.93% and -7.94%
same,inhibition,"[10]; measured here: combination with cisplatin, at 0.5 µM, stronger effect = higher value",-11.7% and -31.6%
same,inhibition,"[10]; measured here: combination with cisplatin, at 5 µM, stronger effect = higher value",-6.26% and -18.6%
same,inhibition,"[11]; BGB combo, at 5 µM",-4.41% and 16.2%
same,inhibition,[11]; at 0.5 µM,3.94% (inactive) and 4.3% (inactive)
same,inhibition,"[11]; cisplatin combo, at 5 µM",-15% and -2.27%
same,inhibition,"[11]; measured here: with BGB IC20 combination, at 0.5 µM",-7.56% and 11.7%
same,inhibition,"[11]; measured here: with cisplatin IC20 combination, at 0.5 µM",7.18% and 9.4%
same,inhibition,"[11]; single agent, at 5 µM",11.6% and -22.5%
same,inhibition,"[12]; BGB IC20 combo, at 0.005 µM",7.03% and -21.5%
same,inhibition,"[12]; BGB IC40 combo, at 0.005 µM",-26.9% and -29.6%
same,inhibition,"[12]; BGB IC40 combo, at 0.05 µM",-0.123% and -9.89%
same,inhibition,[12]; at 0.5 µM,-22.6% (inactive) and -21.9% (inactive)
same,inhibition,"[12]; cisplatin combo, at 0.05 µM",-0.123% and -9.89%
same,inhibition,"[12]; cisplatin combo, at 0.5 µM",-52.2% and -39.7%
same,inhibition,"[12]; cisplatin combo, at 5 µM",-11.7% and -29.5%
same,inhibition,"[12]; measured here: 5 uM single agent, at 5 µM",-3.29% and -15.7%
same,inhibition,[13]; at 0.5 µM,-2.77% (inactive) and -11% (inactive)
same,inhibition,"[13]; measured here: with BGB IC20, at 0.5 µM",-12.2% and -35.2%
same,inhibition,"[13]; measured here: with BGB IC20, at 5 µM",-14.2% and -15.8%
same,inhibition,"[13]; measured here: with cisplatin IC20, at 0.5 µM",-1.63% and -0.143%
same,inhibition,"[13]; measured here: with cisplatin IC20, at 5 µM",17.1% and -0.249%
same,inhibition,"[13]; single agent, at 5 µM",22.3% and -3.38%
same,log fold change Tl+ flux,R275C/Slo1WT/beta2,-0.00423 (inactive)
COc1ccc2cc([C@H](C)C(=O)O)ccc2c1,inclusion score,[5],2
same,period change,[1],-0.095 h (inactive)
same,inhibition,[2],-6% (inactive)
same,fluorescence ratio (interference),[3],1 (inactive)
same,remaining activity,[14],75.8% (inactive)
same,outcome,[15],inactive
same,outcome,[7],inactive
same,outcome,[8],inactive
same,outcome,[4],inactive
same,outcome,[9],inactive
same,outcome,[16],inactive
same,outcome,[17],inactive
same,log fold change Tl+ flux,R275C/Slo1WT/beta2,0.0377 (inactive)
COCCCOc1ccnc(CS(=O)c2nc3ccccc3[nH]2)c1C (stereo not given),outcome,[15],inactive
same,outcome,[7],inactive
same,outcome,[8],inactive
same,outcome,[4],inactive
same,outcome,[18],inactive
same,outcome,[9],inactive
same,outcome,[17],inactive
CC12CCC(CC1)C(C)(C)O2,inclusion score,[5],2
CN(C)C(=O)C(CCN1CCC(O)(c2ccc(Cl)cc2)CC1)(c1ccccc1)c1ccccc1,period change,[1],-0.235 h (inactive)
same,inhibition,[2],-4% (inactive)
same,fluorescence ratio (interference),[3],1 (inactive)
same,remaining activity,[14],118% (inactive)
same,outcome,[7],inactive
same,AC50,[8],20.9 µM (active)
same,outcome,[4],inactive
same,outcome,[19],inactive
same,outcome,[16],inactive
same,outcome,[17],inactive
same,log fold change Tl+ flux,R275C/Slo1WT/beta2,0.0159 (inactive)
CN1CCN(C2=Nc3cc(Cl)ccc3Nc3ccccc32)CC1,period change,[1],0.13 h (inactive)
same,inhibition,[2],-3% (inactive)
same,fluorescence ratio (interference),[3],1 (inactive)
same,remaining activity,[14],121% (inactive)
same,outcome,[8],inactive
same,outcome,[4],inactive
same,AC50,[18],13.2 µM (active)
same,outcome,[9],inactive
same,outcome,[17],inactive
same,log fold change Tl+ flux,R275C/Slo1WT/beta2,0.0195 (inactive)
CC(C(=O)O)c1cccc(C(=O)c2ccccc2)c1 (stereo not given),fluorescence slope change,[6],70.4% (active)
same,inclusion score,[5],2
same,period change,[1],-0.125 h (inactive)
same,inhibition,[2],-5% (inactive)
same,fluorescence ratio (interference),[3],1 (inactive)
same,outcome,[15],inactive
same,outcome,[4],inactive
same,outcome,[19],inactive
same,outcome,[18],inactive
same,outcome,[9],inactive
same,outcome,[16],inactive
same,log fold change Tl+ flux,R275C/Slo1WT/beta2,-0.0223 (inactive)
CC(C)OC(=O)C(C)(C)Oc1ccc(C(=O)c2ccc(Cl)cc2)cc1,inclusion score,[5],0
same,period change,[1],0.08 h (inactive)
same,fluorescence ratio (interference),[3],1.1 (inactive)
same,outcome,[8],inactive
same,outcome,[4],inactive
same,outcome,[19],inactive
same,outcome,[16],inactive
same,outcome,[17],inactive
same,log fold change Tl+ flux,R275C/Slo1WT/beta2,0.0641 (inactive)
NC(=O)c1cccnc1,outcome,[15],inactive
same,outcome,[8],inactive
same,outcome,[4],inactive
same,outcome,[19],inactive
same,outcome,[18],inactive
same,outcome,[9],inactive
same,outcome,[16],inactive
same,outcome,[17],inactive
same,log fold change Tl+ flux,R275C/Slo1WT/beta2,0.0115 (inactive)
O=C(CCCN1CCC(O)(c2ccc(Cl)cc2)CC1)c1ccc(F)cc1,fluorescence slope change,[6],23.3% (inactive)
same,period change,[1],0.015 h (inactive)
same,inhibition,[2],-3% (inactive)
same,fluorescence ratio (interference),[3],1 (inactive)
same,remaining activity,[14],128% (inactive)
same,outcome,[7],inactive
same,outcome,[4],inactive
same,outcome,[9],inactive
same,log fold change Tl+ flux,R275C/Slo1WT/beta2,-0.0319 (inactive)
C[C@@H](C1=C(CCN(C)C)Cc2ccccc21)c1ccccn1,remaining activity,[14],105% (inactive)
Oc1ccc(O)cc1,period change,[1],-0.06 h (inactive)
same,inhibition,[2],0% (inactive)
same,fluorescence ratio (interference),[3],1.1 (inactive)
CN1C(=O)CC[C@H]1c1cccnc1,fluorescence slope change,[6],94.5% (active)
same,inclusion score,[5],2
same,period change,[1],0.1 h (inactive)
same,inhibition,[2],-2% (inactive)
same,fluorescence ratio (interference),[3],1 (inactive)
CC(C)NCC(O)COc1cccc2[nH]ccc12 (stereo not given),fluorescence slope change,[6],68.5% (active)
same,inclusion score,[5],2
same,period change,[1],0.015 h (inactive)
same,inhibition,[2],-5% (inactive)
same,fluorescence ratio (interference),[3],1 (inactive)
same,remaining activity,[14],101% (inactive)
same,log fold change Tl+ flux,R275C/Slo1WT/beta2,0.017 (inactive)
CNCCCN1c2ccccc2CCc2ccccc21,period change,[1],-0.04 h (inactive)
same,inhibition,[2],-1% (inactive)
same,fluorescence ratio (interference),[3],1 (inactive)
same,log fold change Tl+ flux,R275C/Slo1WT/beta2,-0.0879 (inactive)
COc1cc(Cc2cnc(N)nc2N)cc(OC)c1OC,inclusion score,[5],2
same,period change,[1],0.055 h (inactive)
same,inhibition,[2],1% (inactive)
same,fluorescence ratio (interference),[3],1 (inactive)
same,log fold change Tl+ flux,R275C/Slo1WT/beta2,0.00876 (inactive)
COc1c2occc2cc2ccc(=O)oc12,fluorescence slope change,[6],78.2% (active)
same,inclusion score,[5],2
same,outcome,[15],inactive
same,outcome,[7],inactive
same,outcome,[8],inactive
same,outcome,[4],inactive
same,outcome,[19],inactive
same,outcome,[9],inactive
same,outcome,[16],inactive
same,outcome,[17],inactive
same,log fold change Tl+ flux,R275C/Slo1WT/beta2,0.00849 (inactive)
Cc1ccc(-n2nc(C(C)(C)C)cc2NC(=O)Nc2ccc(OCCN3CCOCC3)c3ccccc23)cc1,outcome,[15],inactive
same,AC50,[7],13.2 µM (active)
same,outcome,[8],inactive
same,outcome,[4],inactive
same,outcome,[19],inactive
same,outcome,[18],inactive
same,outcome,[9],inactive
same,outcome,[16],inactive
same,outcome,[17],inactive
Cc1cc(NS(=O)(=O)c2ccc(N)cc2)no1,fluorescence slope change,[6],62% (active)
same,inclusion score,[5],2
same,AC50,[7],2.96 µM (active)
same,outcome,[8],inactive
same,outcome,[4],inactive
same,log fold change Tl+ flux,R275C/Slo1WT/beta2,-0.0702 (inactive)
